High-throughput results as filed in PubChem.
This is a sample that favours compounds with a hit; in the whole collection about 19% have one here.
SARS PLP yeast: blocks SARS-CoV papain-like protease in a yeast assay; actives 0.19% (n = 330,000); Potency, µM (highest dose often 32.9 µM), hits mostly activators; AID 485353; S. cerevisiae expressing SARS-CoV PLpro, growth rescue; calls by dose curve; also: nearly all actives have a fitted effect of over 55% in size
AMA1 RON2 block: disrupts binding of P. falciparum AMA1 to RON2; AlphaScreen AMA1-biotinylated RON2 peptide binding; actives 0.2% (n = 360,000); Potency, µM (highest dose often 58.2 µM), hits mostly inhibitors; AID 720542; also: nearly all actives have a fitted effect of over 45% in size
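AMA1 (3D7) with his tag at 25 nM final met compounds first, then biotinylated RON2 peptide at 25 nM; detection used donor plus acceptor beads, 10 µg/mL apiece, read by AlphaScreen after 30 min at room temperature.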
Pf growth 48h: inhibits P. falciparum growth in the first generation, 48 h | P. falciparum luciferase growth in erythrocytes, 48 h | Potency, µM (series often up to 28.7 µM), hits mostly inhibitors | actives 5.9% (n = 310,000)
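Luciferase-expressing parasites in RBCs, 2% Hct / 0.1% parasitemia final; RPMI 1640 + 0.5% Albumax; 37 C, 5% CO2, one generation; luminescence read-out, lower signal = inhibition.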
Shiga toxin inh: blocks Shiga toxin action in Vero cells; Vero cells, Shiga toxin protein synthesis inhibition reporter; inhibition, % at 38.7 µM; actives 9.2% (n = 290,000); in the data active = inhibition mostly above about 28%, no sharp cut-off; inactive = mostly below about 43%
CHX counter: counter-screen hit for Shiga toxin inhibitors, cycloheximide; cell reporter, cycloheximide protein synthesis inhibition counterscreen; actives 12% (n = 300,000); max response, %; AID 2314; in the data active = max response mostly above about 13%, no sharp cut-off; inactive = mostly below about 14%; also: read at 38.3 µM for the half of the compounds with a filed dose
Pf growth 96h: P. falciparum growth inhibition at 96 hour, primary screen for plastid delayed-death inhibitors; P. falciparum luciferase reporter growth, 96 h; Potency, µM (doses to about 28.7 µM), actives largely listed as inhibitors; actives 6.9% (n = 320,000); AID 504834
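Plates of compound plus infected erythrocytes (2% hematocrit, 0.05% parasitemia final) incubate 96 hours, 37 C, 5% CO2. Detection reagent added; reduced luminescence from the parasites' luciferase reporter flags inhibition.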
Of the large screens only hits and unclear results are named; the others gave an inactive call. Unless noted, calls follow the shape of the dose curve; as a rule, active = well fitted curve in the direction sought with a large enough effect; inconclusive = small, poorly fitted or top-dose-only effect, or another doubt; inactive = no such curve, though single readings can be large; an effect the other way counts as inactive or inconclusive.

COc1ccc(-c2cc(C(=O)Nc3ccc(S(=O)(=O)Nc4ncccn4)cc3)c3ccccc3n2)cc1	Pf growth 48h inconclusive, Pf growth 96h inconclusive
Cc1cccc(NC(=O)CSc2nnc3ccc(-c4cccnc4)nn23)c1	none (no result: SARS PLP yeast, Pf growth 48h, Shiga toxin inh, CHX counter, Pf growth 96h)
CN1CC(c2ccccc2Cl)C2(COc3ccccc3C2=O)C12C(=O)Nc1ccccc12 (configuration not stated)	Pf growth 48h inconclusive, CHX counter 16, Pf growth 96h inconclusive
CSc1nsc(SCC(=O)Nc2cccc(C(=O)O)c2)n1	none
CC(C)COc1ccc(C(=O)Nc2ccc([N+](=O)[O-])cc2)cc1	Shiga toxin inh 51.4, CHX counter 30.3
CCOc1ccc(C(=O)OCC(=O)Nc2cccnc2Cl)cc1OCC	none (no result: Pf growth 48h, Shiga toxin inh, CHX counter, Pf growth 96h)
COc1ccccc1NC(=O)CSc1nnc(C)n1CCc1ccccc1	Pf growth 48h inconclusive, Pf growth 96h 10µM
CN(C)c1ccc(N/C=C/C(=O)C(C)(C)C)cc1	Pf growth 48h 2.3µM, Shiga toxin inh 148 (no result: Pf growth 96h)
Cc1ccc(/C=C/c2nnc(-c3ccccc3)o2)cc1	CHX counter 23
Cc1nc2cc(NS(=O)(=O)c3ccccc3F)ccc2s1	none
COc1ccc(CC(=O)N2CCN(c3ccccc3F)CC2)cc1OC	none
COc1cc(/C=N/NC(=O)c2nc(C)cc(C)n2)ccc1O	CHX counter 16.7 (no result: Pf growth 96h)
CC(=O)Nc1nnc(SCc2cccc(F)c2)s1	Shiga toxin inh 20.8
COC(=O)c1sc(NC(=S)NC(=O)c2cccc(C)c2)nc1C	none
CC(C)c1ccc(NC2CCCN(C(=O)c3cnsn3)C2)cc1 (configuration not stated)	none
COc1ccc(-c2cc(C(=O)Nc3ccc(C)c(N)c3)c3ccccc3n2)cc1	Pf growth 48h inconclusive, Shiga toxin inh 118, CHX counter 19
COc1cccc2c1C(=O)c1c(O)c3c(c(O)c1C2=O)C[C@@](O)(C(=O)CO)C[C@@H]3OC1C[C@@H](N)[C@H](O)[C@H](C)O1 (some centres not stated)	none (no result: SARS PLP yeast, AMA1 RON2 block, Pf growth 48h, Pf growth 96h)
CC1=C(C(=O)c2ccccc2)C(c2ccc(O)cc2)NC(=S)N1 (configuration not stated)	Pf growth 48h inconclusive
O=C1NCCN(CC2CCN(CCc3ccccc3)CC2)C1=O	none (no result: SARS PLP yeast, Pf growth 48h, Shiga toxin inh, CHX counter, Pf growth 96h)
Cc1c(C(=O)N2CCC[C@H]2CO)oc2c(F)cccc12	Shiga toxin inh 36, CHX counter 24, Pf growth 96h 15µM
Cc1cc(C)cc(NS(=O)(=O)c2c(C(=O)N3CCOCC3)c(C)n(C)c2C)c1	Pf growth 48h inconclusive, Pf growth 96h inconclusive
CC1Nc2ncnc(N3CCc4ccccc4C3)c2N(Cc2ccc(Cl)cc2)C1=O (configuration not stated)	Pf growth 48h 13.1µM, Pf growth 96h 5.22µM (no result: Shiga toxin inh, CHX counter)
Cc1ccc(C(=O)NCCCN2CCOCC2)c(Cl)c1	CHX counter 16.8, Pf growth 96h inconclusive (no result: Shiga toxin inh)
CC(=O)C1=CCC(c2ccc(C)o2)N(S(=O)(=O)c2ccc(C)cc2)C1 (configuration not stated)	none (no result: SARS PLP yeast, Pf growth 48h, Shiga toxin inh, CHX counter, Pf growth 96h)
CCOc1ccc(CN(C)c2ccc(S(=O)(=O)N3CCN(C)CC3)cc2[N+](=O)[O-])cc1OC	Pf growth 48h inconclusive, Pf growth 96h inconclusive (no result: Shiga toxin inh, CHX counter)
CC(=O)Oc1ccc(/C=N/NC(=S)Nc2ccccc2)cc1	SARS PLP yeast inconclusive, CHX counter 53.3
O=C(/C=C/c1ccc(S(=O)(=O)NCc2ccco2)cc1)NCc1cccc(Cl)c1	Shiga toxin inh 46.0, CHX counter 28.9, Pf growth 96h inconclusive
Cn1ncc(Cl)c1C(=O)N1CCN(c2ccc(Cl)c(Cl)c2)CC1	none
COc1cc(SC)ccc1C(=O)Nc1ncc(C)s1	none
CC1CCN(Cc2ccc(-c3nnn(CC(=O)NC4CCCCC4)n3)cc2)CC1	none
COc1ccc(-c2nnc3ccc(SCC(=O)Nc4nc5ccc(C)cc5s4)nn23)cc1OC	Pf growth 48h 13.1µM, Pf growth 96h inconclusive
Cc1cc(NC(=O)Cc2ccccc2)ccc1NC(=O)c1cccs1	Pf growth 96h inconclusive
COc1cc(SC)ccc1C(=O)Nc1ccc2c(c1)OCO2	Shiga toxin inh 71, CHX counter 37
Cc1ccc(N(CC(=O)NC(C)C)C(=O)CCC(=O)Nc2ccccn2)cc1	Pf growth 96h 3.7µM
Cc1ccc(C=NNc2nc3c([nH]2)c(=O)n(C)c(=O)n3C)cc1	none (no result: SARS PLP yeast, Pf growth 48h, Shiga toxin inh, CHX counter, Pf growth 96h)
CCC1N=C(SC)NC(C)=C1C(=O)c1ccccc1 (configuration not stated)	none
CCCC(c1nnnn1CC(=O)OCC)N(Cc1cc2c(C)cc(C)cc2[nH]c1=O)C1CCCC1 (configuration not stated)	Pf growth 48h 13.1µM (no result: Pf growth 96h)
Cc1cccc(C(C)C)c1NC(=O)c1ccc(COc2ccc3c(C)cc(=O)oc3c2)cc1	Pf growth 48h inconclusive, Pf growth 96h 9.3µM
Cc1ccc(-n2c(O)c(/C=N/Nc3ccc(S(=O)(=O)N4CCOCC4)cc3[N+](=O)[O-])c3ccccc3c2=O)c(C)c1	Pf growth 48h 10.4µM, Pf growth 96h 2.94µM
CCNCCC(=O)N1c2ccccc2Sc2ccc(C(F)(F)F)cc21	Pf growth 96h inconclusive (no result: Shiga toxin inh)
O=C1CCC/C=C/C[C@@H](CC(=O)N(CCO)Cc2ccccc2)C(=O)NC[C@@H](c2ccccc2)O1	none (no result: Pf growth 48h, Shiga toxin inh, CHX counter, Pf growth 96h)
CN(C)C=Nc1ncc2c([nH]c3ccccc32)c1C#N	Pf growth 48h inconclusive, CHX counter 49.8, Pf growth 96h inconclusive
CN(c1nccc(=O)[nH]1)C1CCN(c2nc3ccccc3n2Cc2ccc(F)cc2)CC1	Pf growth 48h inconclusive (no result: SARS PLP yeast, AMA1 RON2 block, Shiga toxin inh, CHX counter)
C/C(=N\NC(=O)c1ccncc1)c1cccnc1	none
Cc1occc1C(=O)N1CCCC(N2CCN(c3ccccc3F)CC2)C1 (configuration not stated)	Pf growth 48h inconclusive
O=C(CCC1CCCN(C(=O)c2ccccc2Cl)C1)N1CCN(c2ccccn2)CC1 (configuration not stated)	Pf growth 48h inconclusive
Nc1nnnn1/N=C/c1ccc(O)cc1	Pf growth 96h 2.1µM (no result: Pf growth 48h)
CNc1nc(SCc2ccccc2Cl)nc2c1CCCC2	Pf growth 48h 13.1µM, Pf growth 96h 14.7µM
Cc1ccc([N+](=O)[O-])cc1NC(=O)c1ccoc1C	Shiga toxin inh 48.3, CHX counter 35.2
O=S(=O)(c1ccccc1Br)N(CC(O)COCc1ccccc1)C1CC1 (configuration not stated)	none (no result: Pf growth 48h, Shiga toxin inh, CHX counter, Pf growth 96h)
CC(=O)Oc1oc(-c2ccccc2)nc1C=Nc1ccc(N(C)C)cc1	none
COc1ccc(C(CNC(=O)c2cccc(NS(=O)(=O)c3ccccc3)c2)N(C)C)cc1 (configuration not stated)	CHX counter 16
Cc1ccc(-c2cc3nc(-c4ccc(Br)cc4)cc(N)n3n2)cc1	none
CC(=O)Nc1ccc2c(CSc3nnc(-c4cccnc4)n3-c3ccc(C)cc3C)cc(=O)oc2c1	Pf growth 48h inconclusive, Pf growth 96h 7.38µM
O=C(CSCc1nc2c(nnn2Cc2ccc(F)cc2)c(=O)[nH]1)Nc1cccc(C(F)(F)F)c1	none
